Records with an inconclusive call do not appear. Active and inactive are the calls of the source. The call rests on the fitted dose curve; in most records, active means well fitted inhibition curve with a large enough effect; inconclusive means small, poorly fitted or top-dose-only effect; inactive means flat fitted curve, though single readings scatter.
Tested on: CP203
Test: qHTS profiling for inhibitors of Plasmodium falciparum proliferation (AID 504749);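 further: 0% = DMSO vehicle and full inhibition = artemisinin control; nearly all actives have a fitted effect of over 60% in size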
Details: P. falciparum in erythrocytes, SYBR Green DNA, 72 h; series mostly up to 28.7 µM; activity, negative = inhibition: at the top concentration
How it was run: (§1)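 Each compound contacts P. falciparum-infected red blood cells for 72 h at 37 C; lysis buffer (Tris, EDTA, saponin, Triton X, SYBR Green I) is added and fluorescence measured next morning; values normalized to controls.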

Row | Structure (SMILES) | activity, negative = inhibition
1 | CC(C)(C)NCC(O)COc1ccc(NC(=O)NC2CCCCC2)cc1 (configuration not stated) | -7.7% (inactive)
2 | O=C1OC(OC(=O)c2cccnc2Nc2cccc(C(F)(F)F)c2)c2ccccc21 (configuration not stated) | -2.25% (inactive)
3 | O=C1NS(=O)(=O)c2ccccc21 | 1.62% (inactive)

Tested on: CP211
Test: as above
Details: P. falciparum in erythrocytes, SYBR Green DNA, 72 h; series mostly up to 28.7 µM; activity, negative = inhibition: at the top concentration
How it was run: as §1

Row | Structure (SMILES) | Potency | activity, negative = inhibition
4 | NC(=O)NNc1ccccc1 | inactive | 
5 | O=C(O)[C@@H]1CSCN1 |  | 1.73% (inactive)
6 | COc1ccc2c(c1)C(=O)N(CCc1ccc(S(=O)(=O)NC(=O)NC3CCCCC3)cc1)C(=O)C2(C)C |  | -1.19% [at 12.8 µM] (inactive)
7 | CCCc1c(OCCCCc2nn[nH]n2)ccc(C(C)=O)c1O |  | -6.21% (inactive)
8 | COc1ccc2[nH]c(S(=O)Cc3ncc(C)c(OC)c3C)nc2n1 (configuration not stated) |  | -10.1% (inactive)
9 | CCn1cc(C(=O)O)c(=O)c2cnc(N3CCNCC3)nc21 |  | 0.977% [at 12.8 µM] (inactive)
10 | O=C(O)COc1nn(Cc2ccccc2)c2ccccc12 |  | 0.596% (inactive)
11 | O=C1O[C@H]([C@@H](O)CO)C(O)=C1O |  | -2.5% (inactive)
12 | O=S(=O)(O)c1cc(I)c(O)c2ncccc12 |  | -4.67% (inactive)
13 | CC1=C(CC(=O)O)c2cc(F)ccc2/C1=C\c1ccc(S(C)=O)cc1 (configuration not stated) |  | 1.74% (inactive)
14 | CCOC(=O)c1ccc(O)cc1 |  | -3.39% (inactive)
15 | O=C(O)c1ccccn1 |  | -4.37% (inactive)
16 | Cc1cc(O)cc2c1O[C@](C)(CCC[C@H](C)CCC[C@H](C)CCCC(C)C)CC2 |  | -4.67% (inactive)
17 | NCC(=O)CCC(=O)O |  | 2.15% (inactive)
18 | COc1cc2[nH]c(=O)[nH]c(=O)c2cc1OC |  | -10.5% [at 12.8 µM] (inactive)
19 | CCC(=O)Nc1ccc(O)cc1 |  | 0.812% (inactive)

Row | Structure (SMILES) | Potency | activity, negative = inhibition
20 | COc1ccc(Cl)cc1C(=O)NCCc1ccc(S(=O)(=O)NC(=O)NC2CCCCC2)cc1 |  | -5.06% (inactive)
21 | O=C1NC(=O)[C@@]2(CCOc3ccc(F)cc32)N1 |  | 1.74% (inactive)
22 | O=Cc1ccccc1C=O |  | -9.16% (inactive)
23 | CC(O)CN(CCN(CC(C)O)CC(C)O)CC(C)O (configuration not stated) |  | -1.16% (inactive)
24 | Cc1ccc(C(C)C)cc2c(C)ccc1-2 |  | -5.36% (inactive)
25 | Nc1nc2c(ncn2CCC(CO)CO)c(=O)[nH]1 |  | -0.146% (inactive)
26 | NCCNCCNCCN |  | -9.54% (inactive)
27 | CC1(C)OC(=O)NC1=O |  | 5.43% (inactive)
28 | CCCCN(CCCC)CCCOC(=O)c1ccc(N)cc1 |  | -11.4% [at 12.8 µM] (inactive)
29 | O=C1c2c(O)cccc2Cc2cccc(O)c21 |  | 0.164% (inactive)
30 | CCCOC(=O)c1ccccc1 |  | 0.314% (inactive)
31 | CC12CCC(CC1)C(C)(C)O2 |  | -4.63% (inactive)
32 | CC(=O)Nc1ccc(/C=N/NC(N)=S)cc1 | inactive | 
33 | CC(C)(C)NCC(O)COc1ccc(NC(=O)NC2CCCCC2)cc1 (configuration not stated) |  | -4.55% (inactive)
34 | O=C1OC(OC(=O)c2cccnc2Nc2cccc(C(F)(F)F)c2)c2ccccc21 (configuration not stated) |  | 0.309% (inactive)
35 | O=C1NS(=O)(=O)c2ccccc21 |  | -0.725% (inactive)

Tested on: CP215
Test: as above
Details: P. falciparum in erythrocytes, SYBR Green DNA, 72 h; series mostly up to 28.7 µM; activity, negative = inhibition: at the top concentration
How it was run: as §1

Row | Structure (SMILES) | Potency | activity, negative = inhibition
36 | NC(=O)NNc1ccccc1 | inactive | 
37 | O=C(O)[C@@H]1CSCN1 |  | -1.01% (inactive)
38 | COc1ccc2c(c1)C(=O)N(CCc1ccc(S(=O)(=O)NC(=O)NC3CCCCC3)cc1)C(=O)C2(C)C |  | 5.17% [at 12.8 µM] (inactive)
39 | CCCc1c(OCCCCc2nn[nH]n2)ccc(C(C)=O)c1O |  | -21.3% (inactive)
40 | COc1ccc2[nH]c(S(=O)Cc3ncc(C)c(OC)c3C)nc2n1 (configuration not stated) |  | -14.8% (inactive)
41 | O=C(O)COc1nn(Cc2ccccc2)c2ccccc12 |  | -7.36% (inactive)
42 | O=C1O[C@H]([C@@H](O)CO)C(O)=C1O |  | 2.58% (inactive)
43 | O=S(=O)(O)c1cc(I)c(O)c2ncccc12 |  | 0.62% (inactive)
44 | CC1=C(CC(=O)O)c2cc(F)ccc2/C1=C\c1ccc(S(C)=O)cc1 (configuration not stated) |  | 4.74% (inactive)
45 | CCOC(=O)c1ccc(O)cc1 |  | -10.7% (inactive)
46 | NCC(=O)CCC(=O)O |  | -11% (inactive)
47 | CC(C)(C)C(=O)NCCCC(=O)O |  | -3.07% (inactive)
48 | COc1cc2[nH]c(=O)[nH]c(=O)c2cc1OC |  | 1.83% [at 12.8 µM] (inactive)
49 | CCC(=O)Nc1ccc(O)cc1 |  | -1.13% (inactive)
50 | O=C1NC(=O)[C@@]2(CCOc3ccc(F)cc32)N1 |  | -1.36% (inactive)
51 | CC(O)CN(CCN(CC(C)O)CC(C)O)CC(C)O (configuration not stated) |  | -8.4% (inactive)
52 | Nc1nc2c(ncn2CCC(CO)CO)c(=O)[nH]1 |  | -3.15% (inactive)
53 | CCCCN(CCCC)CCCOC(=O)c1ccc(N)cc1 |  | -3.94% [at 12.8 µM] (inactive)
54 | O=C1c2c(O)cccc2Cc2cccc(O)c21 |  | 4.55% (inactive)
55 | CCCOC(=O)c1ccccc1 |  | 2.12% (inactive)
56 | CC12CCC(CC1)C(C)(C)O2 |  | 1.57% (inactive)
57 | CC(=O)Nc1ccc(/C=N/NC(N)=S)cc1 | inactive | 
58 | CC(C)(C)NCC(O)COc1ccc(NC(=O)NC2CCCCC2)cc1 (configuration not stated) |  | -0.0455% (inactive)
59 | O=C1OC(OC(=O)c2cccnc2Nc2cccc(C(F)(F)F)c2)c2ccccc21 (configuration not stated) |  | -0.824% (inactive)
60 | O=C1NS(=O)(=O)c2ccccc21 |  | 2.08% (inactive)

Tested on: CP217
Test: as above
Details: P. falciparum in erythrocytes, SYBR Green DNA, 72 h; series mostly up to 28.7 µM; activity, negative = inhibition: at the top concentration
How it was run: as §1

Row | Structure (SMILES) | Potency | activity, negative = inhibition
61 | NC(=O)NNc1ccccc1 | inactive | 
62 | O=C(O)[C@@H]1CSCN1 |  | -7.92% (inactive)
63 | COc1ccc2c(c1)C(=O)N(CCc1ccc(S(=O)(=O)NC(=O)NC3CCCCC3)cc1)C(=O)C2(C)C |  | 1.01% [at 12.8 µM] (inactive)
64 | CCCc1c(OCCCCc2nn[nH]n2)ccc(C(C)=O)c1O |  | -27.4% (inactive)
65 | CCn1cc(C(=O)O)c(=O)c2cnc(N3CCNCC3)nc21 |  | 1.88% [at 12.8 µM] (inactive)
66 | O=C(O)COc1nn(Cc2ccccc2)c2ccccc12 |  | -0.0394% (inactive)
67 | O=C1O[C@H]([C@@H](O)CO)C(O)=C1O |  | 8.12% (inactive)
68 | O=S(=O)(O)c1cc(I)c(O)c2ncccc12 |  | -17.1% (inactive)
69 | CC1=C(CC(=O)O)c2cc(F)ccc2/C1=C\c1ccc(S(C)=O)cc1 (configuration not stated) |  | -1.24% (inactive)
70 | CCOC(=O)c1ccc(O)cc1 |  | 4.7% (inactive)
71 | O=C(O)c1ccccn1 |  | -0.96% (inactive)
72 | Cc1cc(O)cc2c1O[C@](C)(CCC[C@H](C)CCC[C@H](C)CCCC(C)C)CC2 |  | -0.28% (inactive)
73 | NCC(=O)CCC(=O)O |  | -0.18% (inactive)
74 | CC(C)(C)C(=O)NCCCC(=O)O |  | 0.311% (inactive)
75 | COc1cc2[nH]c(=O)[nH]c(=O)c2cc1OC |  | 0.0012% [at 12.8 µM] (inactive)
76 | CCC(=O)Nc1ccc(O)cc1 |  | 3.38% (inactive)

Row | Structure (SMILES) | Potency | activity, negative = inhibition
77 | COc1ccc(Cl)cc1C(=O)NCCc1ccc(S(=O)(=O)NC(=O)NC2CCCCC2)cc1 |  | 6.76% (inactive)
78 | O=C1NC(=O)[C@@]2(CCOc3ccc(F)cc32)N1 |  | 18.4% (inactive)
79 | O=Cc1ccccc1C=O |  | 11.5% (inactive)
80 | CC(O)CN(CCN(CC(C)O)CC(C)O)CC(C)O (configuration not stated) |  | -1.18% (inactive)
81 | Cc1ccc(C(C)C)cc2c(C)ccc1-2 |  | -1.29% (inactive)
82 | Nc1nc2c(ncn2CCC(CO)CO)c(=O)[nH]1 |  | -11.6% (inactive)
83 | NCCNCCNCCN |  | 6.47% (inactive)
84 | CC1(C)OC(=O)NC1=O |  | 4.23% (inactive)
85 | CCCCN(CCCC)CCCOC(=O)c1ccc(N)cc1 |  | -4.17% [at 12.8 µM] (inactive)
86 | O=C1c2c(O)cccc2Cc2cccc(O)c21 |  | -5.08% (inactive)
87 | CCCOC(=O)c1ccccc1 |  | 4.23% (inactive)
88 | CC12CCC(CC1)C(C)(C)O2 |  | 1.3% (inactive)
89 | CC(=O)Nc1ccc(/C=N/NC(N)=S)cc1 | inactive | 
90 | CC(C)(C)NCC(O)COc1ccc(NC(=O)NC2CCCCC2)cc1 (configuration not stated) |  | 0.184% (inactive)
91 | O=C1OC(OC(=O)c2cccnc2Nc2cccc(C(F)(F)F)c2)c2ccccc21 (configuration not stated) |  | 5.2% (inactive)
92 | O=C1NS(=O)(=O)c2ccccc21 |  | -3.26% (inactive)

Source: PubChem BioAssay (NCATS)
